# USP8 inh: human USP8 deubiquitinase inhibition | inhibition, % at 20 µM | purified USP8, Ub-rhodamine cleavage fluorescence, 30 min | 47,000 compounds, 4.2% hits
# USP28 inh: inhibitors of human USP28 deubiquitinase | Q96RU2 | inhibition, % at 25 µM | 47,000 compounds, 3% hits | purified USP28, Ub-rhodamine cleavage fluorescence, 30 min
# OTUD3 block: human OTUD3 deubiquitinase inhibition; AID 1645858; purified OTUD3, Ub-rhodamine fluorescence, 2 h; 47,000 compounds, 0.7% hits; inhibition, % at 25 µM
# Target sequence (Q5T2D3 whole entry, looked up): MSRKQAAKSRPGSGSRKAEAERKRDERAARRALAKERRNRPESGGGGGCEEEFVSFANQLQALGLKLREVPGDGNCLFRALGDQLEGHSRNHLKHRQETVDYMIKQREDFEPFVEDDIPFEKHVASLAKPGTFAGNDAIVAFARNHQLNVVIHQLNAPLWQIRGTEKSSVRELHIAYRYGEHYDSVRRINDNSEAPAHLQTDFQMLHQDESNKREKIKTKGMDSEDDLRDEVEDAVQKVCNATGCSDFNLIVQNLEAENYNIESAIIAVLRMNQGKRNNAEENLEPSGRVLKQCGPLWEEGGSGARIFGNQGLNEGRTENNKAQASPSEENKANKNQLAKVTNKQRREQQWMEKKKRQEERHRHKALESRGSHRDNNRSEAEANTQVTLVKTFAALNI
# USP17 block: human USP17-like deubiquitinase inhibition; A8MUK1; purified USP17, Ub-rhodamine cleavage fluorescence, 3 h; inhibition, % at 50 µM; 47,000 compounds, 6.5% hits; AID 1645855
# USP30 block: inhibitors of human USP30 deubiquitinase; Q70CQ3; inhibition, % at 25 µM; 47,000 compounds, 5.3% hits; purified USP30, Ub-rhodamine cleavage fluorescence; AID 1645860
# Starred values were filed as active, the others as inactive; · = no result given. The list is not random: actives were taken first. Their share in the collection is about 13%. Rule as the data show it: active = inhibition above about 30%; inactive = the rest.
SMILES,USP8 inh,USP28 inh,OTUD3 block,USP17 block,USP30 block
CC1(C(=O)NCc2ccc(F)cc2)Cn2nc(-c3ccco3)cc2C(=O)N1c1ccc2c(c1)OCCO2 (configuration not stated),61*,35*,0,37*,5
O=C(C[C@@H]1CCN2C[C@@H]1CCCOc1ccccc1CN(C(=O)c1ccccc1)CC2=O)N1CCOCC1,7,0,5,-1,10
O=C(CC1N=C(N2CCN(c3ccccc3)CC2)NC1=O)Nc1ccccc1 (configuration not stated),3,6,16,29,16
CC(=O)N1CC[C@@]2(C(=O)N3CCCC3)CCN(C(=O)Nc3ccc(Cl)cc3)CC[C@@H]12,-56,-13,-3,-14,-9
O=C(CN1CCC2(CCC1=O)NC(=O)c1ccccc1N2)NCc1ccccc1F (configuration not stated),27,19,12,19,26
N#Cc1cc2c([nH]c1=O)CC(c1ccccc1)C/C2=N\Nc1ccccc1 (configuration not stated),51*,-4,-10,0,-54
CCN1CCSc2ccc(C(=O)Nc3cccc(C(F)(F)F)c3)cc21,24,9,4,20,3
COc1ccc(NC(=O)NC(COC(=O)Nc2ccc(OC)cc2)c2ccccc2)cc1 (configuration not stated),25,33*,30,60*,95*
CC(Sc1nnc(-c2ccccc2Br)o1)C(=O)Nc1cccc(Cl)c1 (configuration not stated),18,23,23,22,43*
O=C(Nc1ccc(Cl)cc1)C1CCN(c2nc3nc[nH]c(=O)c3s2)CC1,-4,-7,-5,-5,-5
CC(=O)N1CCCc2cc(S(=O)(=O)NCc3ccc4c(c3)OCO4)ccc21,13,10,6,2,24
COc1ccc(CNC(=O)Cn2cnc3nc(SC)ncc3c2=O)cc1,-18,-54,-61,3,-263
Cc1cccc(-c2noc(CCn3c(=O)[nH]c4ccccc4c3=O)n2)c1,14,30*,5,61*,18
COc1ccc(Cn2nnc(-c3cccc(Cl)c3)n2)cc1F,4,35*,1,1,-11
COc1ccc(S(=O)(=O)N2CCC(Cc3ccccc3)CC2)cc1NC(C)=O,-6,14,10,21,35*
CC(C)(C)OC(=O)NCc1ccc(C(=O)Nc2ccc(CN3CCOCC3)cc2)cc1,-13,-9,-9,-6,-26
COc1ccc(C(O)=C2C(=O)C(=O)N(CCN3CCOCC3)C2c2cccc(O)c2)cc1F (configuration not stated),-195,0,0,-36,-23
O=C(Nc1ccc(-c2nc3ccccc3o2)cc1)c1ccc(S(=O)(=O)N2CCc3ccccc3C2)cc1,-10,4,10,35*,34*
Cc1cc(=O)oc2cc(OCC(=O)NCc3ccncc3)ccc12,3,-1,-4,5,10
CCOC(=O)c1noc2nc(C)nc(NCc3ccc(OC)cc3)c12,40*,-6,-2,·,-11
O=C(Nc1cccc(Cl)c1)N1CCC(c2cc(-c3ccco3)n[nH]2)CC1,80*,39*,33*,64*,-79
COc1cc(C)c(NC(=O)c2cc(-c3ccccc3)c(N3CCOCC3)s2)cc1OC,-9,19,-2,59*,-10
CCCC(=O)c1c[nH]c(C(=O)NCc2ccc(F)cc2)c1,24,35*,-7,69*,23
CCn1c(=O)c2cc(OC)c(OC)cc2n(CC(=O)c2ccc(OC)c(OC)c2)c1=O,0,5,22,11,47*
CC(=O)Nc1cccc(NC(=O)Cn2ccc3cc(Br)ccc32)c1,2,62*,33*,61*,54*
SMILES,USP8 inh,USP28 inh,OTUD3 block,USP17 block,USP30 block
Cc1nnc2ccc(CN3CCc4onc(Nc5cccc(F)c5)c4C3)cn12,0,-9,-5,-15,-11
COc1ccc(CCNc2cc3n(c(=O)n2)CCc2cc(OC)c(OC)cc2-3)cc1OC,-28,-20,5,-12,-46
CC(C)N1CCc2c(sc(NC(=O)CSc3ccccc3)c2C(N)=O)C1,-25,10,9,-7,0
O=C(c1cc2ccc(Br)cc2[nH]1)N1CCCC1,-17,-25,-25,-4,-91
COc1ccc(C(=O)O)cc1S(=O)(=O)N(CCc1ccccc1)Cc1ccccc1,3,20,15,13,39*
COc1ccc(Cl)cc1NS(=O)(=O)c1ccc2c(c1)NC(=O)CC(C)S2 (configuration not stated),-1,·,2,15,·
COCCNc1nnc(-c2nnc(C3CC3)o2)c2ccccc12,1,-7,-2,-1,4
COc1ccc(-c2nc(SCC(=O)Oc3c(C)cccc3C)n3[nH]c(=O)cc3n2)cc1,83*,12,14,8,13

# Assay outcomes from PubChem BioAssay.
